Shown are actives, neighbours in structure and some others; about 3.4% of the full set was active somewhere.
PAFAH1B2 inh = inhibitors of human PAFAH1B2. recombinant PAFAH1B2, FP-rhodamine activity probe, fluorescence polarization. inhibition, % at 3.39 µM. 1.2% of 340,000 active. AID 492953;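 active = inhibition above the mean of all tested compounds plus 3 SD, cut at about 24% in these data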
Target sequence (P68402 whole entry, looked up): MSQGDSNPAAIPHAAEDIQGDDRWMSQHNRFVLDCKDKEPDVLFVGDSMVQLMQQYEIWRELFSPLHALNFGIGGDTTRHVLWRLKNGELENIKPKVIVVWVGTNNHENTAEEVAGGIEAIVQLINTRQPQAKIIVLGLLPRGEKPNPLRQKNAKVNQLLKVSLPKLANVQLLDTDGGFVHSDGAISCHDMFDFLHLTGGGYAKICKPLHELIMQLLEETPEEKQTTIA
PAFAH2 inh = inhibitors of human PAFAH2; 0.99% of 340,000 active; inhibition, % at 3.39 µM; recombinant PAFAH2, FP-rhodamine activity probe, fluorescence polarization; Q99487;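 active = inhibition above the mean over all tested compounds plus 3 SD, cut at about 30% in these data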;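 note: inhibitors block probe labeling of enzyme so polarization drops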
PP1 counter = PP1-alpha (human) inhibition in PP5 counter-screen; purified PP1alpha, OMFP fluorescence; inhibition, % at 6.7 µM; 0.9% of 320,000 active; AID 2235;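 active = inhibition above the mean inhibition of all tested compounds plus 3 SD, computed separately for each screening campaign, cut at about 15% in these data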
PAFAH1B3 inh = PAFAH1B3 (human) inhibition | recombinant PAFAH1B3, FP-rhodamine probe, fluorescence polarization | inhibition, % at 3.39 µM | 0.28% of 340,000 active | AID 492972;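 active = inhibition above the screen-wide average of all tested compounds plus 3 SD, cut at about 25% in these data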
PP5 inh = blocks human protein phosphatase 5 activity; P53041; 0.18% of 320,000 active; inhibition, % at 6.7 µM; purified PP5c, OMFP substrate fluorescence;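 active = inhibition above the campaign's mean inhibition across all tested compounds plus 3 SD, cut at about 9.5% in these data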
pPAFAH FP inh = pPAFAH (human) enzyme inhibition; inhibition, % at 3.39 µM; 1.5% of 330,000 active; recombinant pPAFAH, FP-rhodamine probe fluorescence polarization;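 active = inhibition above the mean inhibition across the screen plus 3 SD, cut at about 25% in these data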;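 note: inhibitors block binding of the rhodamine activity-based probe so polarization drops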
Target sequence (Q13093 whole entry, looked up): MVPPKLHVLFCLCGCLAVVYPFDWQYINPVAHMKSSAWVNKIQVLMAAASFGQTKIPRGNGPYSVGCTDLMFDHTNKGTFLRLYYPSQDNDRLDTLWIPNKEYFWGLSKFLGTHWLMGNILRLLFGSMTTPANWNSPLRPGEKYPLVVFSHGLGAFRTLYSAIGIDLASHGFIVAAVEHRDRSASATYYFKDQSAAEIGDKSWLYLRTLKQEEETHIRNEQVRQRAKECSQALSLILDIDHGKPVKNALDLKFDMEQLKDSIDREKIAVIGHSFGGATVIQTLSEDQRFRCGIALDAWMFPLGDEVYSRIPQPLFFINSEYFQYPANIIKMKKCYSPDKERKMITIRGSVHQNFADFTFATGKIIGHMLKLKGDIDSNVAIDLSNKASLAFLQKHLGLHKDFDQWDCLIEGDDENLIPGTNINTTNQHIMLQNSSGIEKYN
Each line names hits and unclear results; the compound was inactive in the other large screens.

CCCCN1CC(COCc2ccccc2)Oc2cccc(OCCN3C(=O)[C@@H]4[C@H](C3=O)C3C=C[C@H]4C3)c2S1(=O)=O (some centres not stated)	none (no result: PP1 counter, PP5 inh, pPAFAH FP inh)
Clc1ccc(OCc2nc(-c3ccncc3)no2)cc1	PAFAH1B2 inh 27
Cc1cc(N2O[C@H]3C=C[C@@H]2C3)no1	none (no result: PP1 counter, PP5 inh)
CCOc1cc(C(=S)N2CCOCC2)ccc1OS(=O)(=O)c1ccc(OC)cc1	none
O=c1cc2c(c(-c3ccccc3)n1Cc1ccccc1)[C@@H](CCO)NC2	none (no result: PP1 counter, PP5 inh, pPAFAH FP inh)
O=C(O)c1cc([N+](=O)[O-])ccc1NCCCc1ccccc1	PAFAH1B2 inh 50, pPAFAH FP inh 27
Cc1csc(=Nc2c(C)n(C)n(-c3ccccc3)c2=O)n1-c1ccccc1	none
O=C1CC(=C2c3ccccc3-c3ccccc32)C(=O)N1CCN1CCN(c2cccc(Cl)c2)CC1	PP1 counter 16.2, pPAFAH FP inh 26.4
O=C(NCc1ccccc1)c1cccc(NC(=O)C2CCCC2)c1	none (no result: PP1 counter, PP5 inh, pPAFAH FP inh)
COc1ccc(NC(=O)CN(C)C(=O)Cc2c(C)nc3ccccc3c2C)cc1	pPAFAH FP inh 27.4
CCSc1n[nH]c2nc3c(c(=O)n12)C1(CCCCC1)Cc1ccccc1-3	PAFAH1B2 inh 82.3, PAFAH2 inh 57.7
N#C/C(=N\Nc1ccccc1Cl)C(=O)c1ccccc1	none
Cc1onc(-c2c(Cl)cccc2Cl)c1C(=O)N=C(N)N1CC(C)OC(C)C1 (configuration not stated)	none
Cc1nc(SCC(=O)Nc2ccccc2Cl)c2c(C)c(C)sc2n1	none
Cc1ccc(/C=C2\SC(N3CCN(C(c4ccccc4)c4ccccc4)CC3)=NC2=O)o1	PP1 counter 17, pPAFAH FP inh 27
CC(C)(C)C1CCC2(CC1)C(C#N)=C(SCC(=O)Nc1ccccc1)NC(=O)C2C#N (configuration not stated)	PAFAH1B2 inh 57
Cc1ccc(Nc2ccc(C(N)=O)cc2[N+](=O)[O-])cc1C	none
CC(=O)Nc1cccc(NC(=O)CSc2nnc3ccc(-c4ccncc4)nn23)c1	none
Cc1cccc(CS(=O)(=O)Cc2ccc(C(=O)NCCCN3CCCC3)o2)c1	pPAFAH FP inh 33
Cc1cccc(Cn2cc(/C=C/[N+](=O)[O-])c3ccccc32)c1	PP1 counter 17
Cn1nc(C(=O)Nc2ccccc2N2CCCC2)c2ccccc2c1=O	none
COc1cc(O)c2c(c1)OC(c1ccc(O)cc1)CC2=O (configuration not stated)	none
CCOc1ccc(S(=O)(=O)N2CCC(C(=O)NCc3ccccc3CN3CCCC3)CC2)cc1	none
CN(Cc1ccccc1)C(=O)COC(=O)c1ccc2ccccc2n1	pPAFAH FP inh 25.2
Cc1ccc(N2C3=C(C(=O)CC(C)(C)C3)C(c3cn(C)nc3C)C3=C2CC(C)(C)CC3=O)cc1	pPAFAH FP inh 26.8
CC(C)C[C@@H](CN)NC(=O)c1nc[nH]c1C(=O)N[C@@H](CC(=O)O)C(=O)CNC[C@H](C)NC(=O)c1nc[nH]c1C(=O)N[C@@H](CC(=O)O)C(=O)O	none (no result: PP1 counter, PP5 inh, pPAFAH FP inh)
CCc1ccc(OC)c(S(=O)(=O)Nc2ccc(Cc3ccncc3)cc2)c1	pPAFAH FP inh 26
CCN1C(=O)CC(NNC(=O)c2ccc(Cl)cc2)C1=O (configuration not stated)	none
Cc1cc([N+](=O)[O-])nn1Cc1ccc(C(=O)N/N=C/c2ccc(O)cc2O)cc1	PP1 counter 16, pPAFAH FP inh 29
CCC(C(=O)O)n1nc(-c2ccccc2)c2cc(Cl)ccc21 (configuration not stated)	none
COc1ccc(C2NCCc3c2[nH]c2ccccc32)cc1COc1ccc(F)cc1 (configuration not stated)	PP1 counter 17
COc1ccccc1OCC(=O)Nc1cc(S(=O)(=O)N2CCOCC2)ccc1N1CCCCC1	none (no result: PP1 counter, PP5 inh)
O=c1[nH]c(=O)n(C(c2ccccc2)(c2ccccc2)c2ccccc2)cc1N(CCO)CCO	none (no result: PP1 counter, PP5 inh, pPAFAH FP inh)
COc1cccc2cc(C(=O)C3=C(O)C(=O)N(c4cc(C)on4)C3c3cccs3)oc12 (configuration not stated)	PP1 counter 23.0
CC(=O)Nc1ccc2c(c1Br)Cc1ccccc1-2	none (no result: PP1 counter, PP5 inh, pPAFAH FP inh)
Cc1cc(Nc2ccccc2)nn1C(=O)c1ccc(Br)cc1	PAFAH1B2 inh 27
COc1ccc(CN(CC2CCC(C(=O)O)CC2)C(=S)Nc2ccc(C)c(Cl)c2)cc1 (configuration not stated)	none
Brc1ccc(CSc2nnc3ccccn23)cc1	PAFAH1B2 inh 30
Cc1ccc(Nc2ccc(C(=O)O)cc2N)cc1	pPAFAH FP inh 28 (no result: PAFAH1B2 inh, PAFAH2 inh, PAFAH1B3 inh)
C[C@H](CO)N1C[C@H](C)[C@@H](CN(C)S(=O)(=O)c2cn(C)cn2)Oc2ccc(NC(=O)Cn3cnnn3)cc2C1=O	none (no result: PP1 counter, PP5 inh)
CCOc1cc(/C=C2\N=C(SCC)SC2=O)cc([N+](=O)[O-])c1OC(C)=O	PAFAH1B2 inh 24, PAFAH2 inh 53
N#CCSc1n[nH]c2nc3c(c(=O)n12)C1(CCCCC1)Cc1ccccc1-3	PAFAH1B2 inh 90.7, PAFAH2 inh 38.2
Cc1cccc(C(=O)NC(C(=O)Nc2ccc(S(=O)(=O)Nc3nccs3)cc2)C(C)C)c1 (configuration not stated)	none (no result: PP1 counter, PP5 inh, pPAFAH FP inh)
O=C(NCCN1CCOCC1)c1cc2ccccc2[nH]1	none
O=C(COC(=O)CCC1CCCC1)Nc1ccccc1OC(F)F	pPAFAH FP inh 29.3
COC(=O)c1c(NC(=O)COC(=O)CCNS(=O)(=O)c2ccccc2)sc(C)c1C	pPAFAH FP inh 26.3
COCCCn1cnnc1SC(C)C(=O)Nc1ccc(S(=O)(=O)N2CCOCC2)cc1 (configuration not stated)	none (no result: PP1 counter, PP5 inh)
CC(C)N(C(=S)NCc1ccccc1)c1ccccc1	PAFAH1B2 inh 28.7
Cc1ccc(C)c(C(C)NC(=O)Cc2cccs2)c1 (configuration not stated)	none
CCCCc1nc2c(C)c(N)cnc2n1Cc1cccc([N+](=O)[O-])c1	none
Cc1cc(Br)ccc1NC(=O)CNC(=O)CNc1cccc([N+](=O)[O-])c1	none
Cc1cc(C)c(C(=O)COC(=O)c2ccc(NC(=O)CC#N)cc2)cc1C	pPAFAH FP inh 25
Cc1ccc(NS(=O)(=O)c2ccc(NC(=O)CSc3ccc(Cl)cc3)cc2)c(C)c1	pPAFAH FP inh 33
C/C(=N\Nc1ccc(Cl)c(C(=O)O)c1)c1ccc(Br)s1	pPAFAH FP inh 26.9
COc1cccc(C(=S)N2CCOCC2)c1OS(=O)(=O)c1ccc(Cl)cc1	pPAFAH FP inh 27
O=C(N/N=C/c1ccoc1)c1ccccc1Br	none (no result: PP1 counter, PP5 inh, pPAFAH FP inh)
CC(NC(=O)CN1C(=O)NC(Cc2ccccc2)(Cc2ccccc2)C1=O)C12CC3CC(CC(C3)C1)C2 (configuration not stated)	PAFAH1B2 inh 72
CCOP(=O)(OCC)C(NC(=O)Nc1ccc(Cl)cc1)C(N)=O (configuration not stated)	none
Cc1ccc(S(=O)(=O)N(C)C)cc1NC(=O)COC(=O)/C=C/c1ccc(F)cc1	none
O=C(CSc1nnc2c(n1)[nH]c1ccc(F)cc12)NCc1ccc(F)cc1	none
O=C(Cn1cc(S(=O)(=O)Cc2cccc(F)c2)c2ccccc21)N1CCOCC1	none
